Consider 16 compounds from PubChem BioAssay (NCI).

What all share (assay): NCI-60 one-dose screen, 48 h (100 = growth as untreated, 0 = no growth, -100 = all killed)
Holding throughout (details): 10 µM

For test [1], the system named is T-47D breast.
For test [2], the system named is BT-549 breast.
The subject of test [3] is MDA-MB-435 melanoma.
In test [4] the test system is SW-620 colon.
Test [5] deals with MCF7 breast.
The test system of test [6] is HCT-116 colon.
For test [7], the system named is HCC-2998 colon.
The subject of test [8] is KM12 colon.

The structures appear in SMILES notation. Compounds without any hit were thinned out: in the full panel of roughly 83,000, 20% have a hit.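 A percent growth of 40 corresponds to 60% growth inhibition; 0 means no net growth; -100 means all cells died. Active threshold: below 10.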 A number with no mark means an inactive call. Active and inactive are the calls of the source.

Turning to `Nc1cc(Br)c(-c2nn3c(CCC(=O)c4nc5ccccc5[nH]4)nnc3s2)c(Br)c1`, the growth was 88% in test [1]; 105% in test [2]; 90.5% in test [3]; 112% in test [4]; 87.5% in test [5]; 77.9% in test [6]. In addition, the growth was 104% in test [7] and 96.4% in test [8].

With `COc1ccc2nc(Cl)c(Cn3nnc(Cc4ccccc4)n3)cc2c1`, the growth is 2.44% (active) in test [1]; 20.3% in test [2]; 29.3% in test [3]; 66.4% in test [4]; 27.9% in test [5]; 29.2% in test [6]. Also, the results for the growth in test [7] and in test [8] were 59% and 36.5%, respectively.

Turning to `Clc1ccc(C2=NN=C3C(Cc4ccccc4)=Nc4ccccc4N3C2)cc1`, the growth in test [1] was 95%; in test [2], 88.8%; in test [3], 73%; in test [4], 91.8%; in test [5] it was 88.7%; in test [6], 53.1%. For the same compound, the growth in test [7] was 68.5%; in test [8], 63.6%.

On to `NS(=O)(=O)Oc1ccc2c(ccn2C(=O)C23CC4CC(CC(C4)C2)C3)c1`, for which the growth in test [1] is 112%; in test [2] it was 105%; in test [3], 106%; in test [4], 103%; in test [5] it was 120%; in test [6], 102%. Moreover, the growth in test [7] is 101%; in test [8] it was 107%.

As to `Cn1cnc([N+](=O)[O-])c1/C=C1\Oc2ccc(Br)cc2C1=O`, the growth was 98.1% in test [1]; 95.8% in test [2]; 78% in test [3]; 82.6% in test [4]; 47.9% in test [5]; 56.9% in test [6]. Also, the growth in test [7] is 101%; in test [8], 93.9%.

As for `C[N+]1(CCCCC[N+]2(C)CCCC2)CCCC1`, the growth in test [1] was 101%; in test [2], 77.8%; in test [3] it was 98.6%; in test [4] it was 98.3%; in test [5] it was 95.2%; in test [6], 107%. Besides, the growth is 119% in test [7] and 102% in test [8].

Consider `C=CCn1c(SCC(=O)Nc2ccc(C(=O)/C=C/c3cc(OC)c(OC)c(OC)c3)cc2)nnc1-c1cc(-c2ccc(Cl)cc2)nc2ccccc12`, for which the growth in test [1] was 78.4%; in test [2], 75%; in test [3], 92.9%; in test [4], 90.7%; in test [5] it was 38.6%; in test [6], 50%. The growth was 103% in test [7] and 85.8% in test [8].

For `CC(C)(C)OC(=O)CC(S(=O)(=O)c1ccccc1)S(=O)(=O)c1ccccc1`, the growth was 67.1% in test [1]; 108% in test [2]; 100% in test [3]; -63.9% (active) in test [4]; 97% in test [5]; 82.5% in test [6]. For the same compound, the growth is 106% in test [7] and 99.6% in test [8].

Take `CCOC(=O)c1cc(C(=O)c2cc(OC)c(OC)c(OC)c2)n2ncc3ccccc3c12`: the growth in test [1] is 77.1%; in test [2] it was 70.5%; in test [3] it was 7.14% (active); in test [4], 35.8%; in test [5], 30.4%; in test [6] it was 50.8%. Besides, the growth in test [7] is 93.2%; in test [8], 39.6%.

`COc1ccc(-c2cc(-c3ccc(Cl)cc3)nc(SCCCC(=O)NO)n2)cc1OC`: the growth is 15% in test [1]; 30.4% in test [2]; 19.6% in test [3]; 9.88% (active) in test [4]; 1.13% (active) in test [5]; 5.45% (active) in test [6]. Further, the growth in test [7] is -50.7% (active); in test [8] it was 21.7%.

Consider `Cc1cc(CC(C)CC(C)(C)C)n(O)c(=O)c1` (stereo not drawn) (tested in a mixture with another compound), for which the growth was 28.1% in test [1]; 29.4% in test [2]; 22.2% in test [3]; 34.4% in test [4]; 17.5% in test [5]; 22.9% in test [6]. The growth in test [7] was 57.5%; in test [8], 27.4%.

Take `CS(=O)(=O)c1nccc(-c2c(-c3cccc(O)c3)nc3sccn23)n1`: the growth was 99% in test [1]; 113% in test [2]; 84.6% in test [3]; 106% in test [4]; 86.3% in test [5]; 91% in test [6]. Further, the growth in test [7] was 114%; in test [8], 96.6%.

For the compound `CC1CCCC(C(=O)O)C1C(=O)O` (stereo not drawn), the growth in test [1] is 90.9%; in test [2] it was 95.9%; in test [3], 102%; in test [4] it was 98.9%; in test [5], 103%; in test [6], 99.5%. The values for the growth in test [7] and in test [8] were 92.9% and 106%, respectively.

`C[C@@H](O)[C@H]1C(=O)N2C(C(=O)O)=C(SCCN=CN)C[C@H]12`: the growth is -6.42% (active) in test [1]; 18.9% in test [2]; -9.18% (active) in test [3]; -0.331% (active) in test [4]; -6.51% (active) in test [5]; -24.8% (active) in test [6]. Besides, the growth was 0.878% (active) in test [7] and 9.33% (active) in test [8].

Regarding `Cc1cc(Cl)ccc1Nc1nc(C(F)(F)F)ccc1C(=O)N/N=C/c1cccc(O)c1`, the growth in test [1] was 39.8%; in test [2], 9.22% (active); in test [3], 56%; in test [4], 27.8%; in test [5], 29.9%; in test [6], 17.6%. The growth in test [7] is 31.9%; in test [8] it was 41.8%.

Consider `CC(=O)Nc1ccc2c(c1)C(=O)c1cccc(C(=O)O)c1-2`, for which the growth in test [1] is 99.3%; in test [2] it was 117%; in test [3], 102%; in test [4] it was 99.8%; in test [5], 105%; in test [6], 105%. For the same compound, the figures for the growth in test [7] and in test [8] were 102% and 120%, respectively.
